Assay results reported in PubChem BioAssay.
“And” between values parts separate entries of the source, which are not always exact repeats. Identical values can stand only once. Inconclusive results are not listed. The source made the active and inactive calls.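 The calls were made as follows, unless noted: active = normalized viability below 100% at a tested concentration; inactive = the rest.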

Columns and labels:
[1] = viability loss in pontine glioma line – cell-based, SU-DIPG-XXV, MIPE5.0, CellTiter-Glo, qHTS, dose response (AID 1347065; cut-off not given, nearly all actives have AC50 up to about 26 µM;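 also: cells exposed to compound for 48 hours before ATP readout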); details: CellTiter-Glo ATP luminescence
[2] = SU-DIPG-VI glioma cell viability, MIPE4.0 library, CellTiter-Glo luminescence, qHTS (AID 1347066; cut-off not given, nearly all actives have AC50 up to about 30 µM;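 also: cells exposed to compound for 48 hours before readout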); details: CellTiter-Glo ATP luminescence
[3] = JHH-DIPG-1 glioma cell viability, MIPE5.0 library, CellTiter-Glo luminescence, qHTS (AID 1347067; cut-off not given, nearly all actives have AC50 up to about 26 µM;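 also: cells exposed to compound for 48 hours before readout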); details: JHH-DIPG-1 glioma viability, CellTiter-Glo ATP luminescence
[4] = SU-DIPG-XXV glioma cell viability, MIPE5.0 library, qHTS (AID 1347068; cut-off not given, nearly all actives have IC50 up to about 30 µM)
[5] = phospholipid biosynthesis inhibitors in animal cells, primary screen, cell-based, LOPAC library, screen 4 (AID 1347384; call rule not given here); details: phospholipid biosynthesis inhibition screen, at 10 µM
[6] = survival rescue of mitochondrial mutant cells in low glucose, primary screen, MELAS cybrids, Rieske KO mouse fibroblasts, CellTiter-Glo (AID 1508586;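 active = mean z-score across replicates of 1.96 or higher in either the MELAS or the Rieske mutant cell line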;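 also: z relative to plate mean and SD of compound and empty wells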)
[7] = target: NAD(+) hydrolase SARM1 (Homo sapiens) (UniProt Q6SZW1); assay: SARM1 TIR NADase inhibitors, cell lysate, NAD-Glo luminescence (AID 1508614;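 active = compound whose remaining NAD level is above about 45 nM, limit read from the data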;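 also: higher remaining NAD means stronger inhibition of SARM1 NADase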); details: SAM-TIR HEK293T lysate NADase, at 1 µM, stronger effect = higher value
Sequence of NAD(+) hydrolase SARM1 (Homo sapiens) (Q6SZW1 whole entry, looked up, the tested form may be a part): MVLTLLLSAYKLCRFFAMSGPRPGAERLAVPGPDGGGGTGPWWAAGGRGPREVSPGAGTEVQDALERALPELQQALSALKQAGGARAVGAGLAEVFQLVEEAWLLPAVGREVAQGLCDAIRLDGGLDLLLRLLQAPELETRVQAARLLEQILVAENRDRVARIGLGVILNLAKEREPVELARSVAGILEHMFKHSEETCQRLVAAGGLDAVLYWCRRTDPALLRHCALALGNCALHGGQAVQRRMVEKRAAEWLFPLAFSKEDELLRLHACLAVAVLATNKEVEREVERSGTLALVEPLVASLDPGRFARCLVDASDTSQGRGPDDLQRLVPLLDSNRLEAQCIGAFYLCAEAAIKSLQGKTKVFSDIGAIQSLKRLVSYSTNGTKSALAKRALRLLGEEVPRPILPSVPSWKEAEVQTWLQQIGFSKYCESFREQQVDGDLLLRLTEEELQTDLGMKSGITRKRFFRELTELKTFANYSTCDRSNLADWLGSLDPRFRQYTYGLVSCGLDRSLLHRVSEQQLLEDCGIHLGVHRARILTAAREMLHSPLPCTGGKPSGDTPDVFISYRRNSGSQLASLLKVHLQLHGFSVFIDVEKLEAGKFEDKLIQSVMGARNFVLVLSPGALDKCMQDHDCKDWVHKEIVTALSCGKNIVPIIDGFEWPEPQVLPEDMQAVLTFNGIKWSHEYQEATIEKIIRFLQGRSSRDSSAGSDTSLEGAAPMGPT

[8] = target: Mitogen-activated protein kinase 7 (Homo sapiens) (UniProt Q13164); assay: ERK5 transactivation activators in reporter cells, primary screen, cell-based, HTS (AID 1508626;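 active = luciferase signal above three times the same-plate solvent-only control wells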;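 also: luciferase driven by Gal4-ERK5 fusion binding five Gal4 sites before minimal TATA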); details: HeLa Gal4-ERK5 transactivation, 18 h, at 5 µM, stronger effect = higher value
Sequence of Mitogen-activated protein kinase 7 (Homo sapiens) (Q13164 whole entry, looked up, the tested form may be a part): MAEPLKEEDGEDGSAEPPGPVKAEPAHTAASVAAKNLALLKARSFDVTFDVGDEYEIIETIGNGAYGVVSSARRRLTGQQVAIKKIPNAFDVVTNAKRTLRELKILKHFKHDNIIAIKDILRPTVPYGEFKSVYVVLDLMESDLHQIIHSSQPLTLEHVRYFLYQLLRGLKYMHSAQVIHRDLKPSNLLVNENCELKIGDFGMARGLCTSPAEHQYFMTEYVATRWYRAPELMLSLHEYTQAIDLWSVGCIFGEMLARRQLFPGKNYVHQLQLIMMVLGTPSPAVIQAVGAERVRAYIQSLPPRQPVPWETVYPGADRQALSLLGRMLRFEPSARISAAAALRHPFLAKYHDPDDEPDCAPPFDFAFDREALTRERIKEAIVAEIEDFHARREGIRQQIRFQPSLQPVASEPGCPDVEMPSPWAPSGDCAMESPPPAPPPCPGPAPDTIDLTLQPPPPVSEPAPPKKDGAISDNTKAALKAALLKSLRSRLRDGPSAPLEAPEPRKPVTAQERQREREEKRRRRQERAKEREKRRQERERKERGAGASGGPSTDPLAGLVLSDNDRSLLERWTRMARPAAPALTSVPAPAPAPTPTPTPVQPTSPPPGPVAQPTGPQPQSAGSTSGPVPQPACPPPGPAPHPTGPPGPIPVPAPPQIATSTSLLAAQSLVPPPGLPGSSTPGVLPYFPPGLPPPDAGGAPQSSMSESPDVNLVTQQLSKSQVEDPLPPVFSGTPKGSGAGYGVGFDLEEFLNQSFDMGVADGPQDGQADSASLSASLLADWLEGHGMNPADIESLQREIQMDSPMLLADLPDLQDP

[9] = viability rescue of complex I mutant cybrids, primary screen, cell-based, galactose medium, ATP luminescence (AID 1645843;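 active = z-score of at least 1.8 in each of two replicates, scored against plate mean and spread of sample wells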;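 also: positive z means more ATP and so rescue of galactose-driven cybrid death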); details: complex I mutant cybrid cells, 72 h, stronger effect = higher value
[10] = inhibitors of Cryptococcus chitosan production, flow cytometry, Cibacron Brilliant Red staining (AID 1347148; call rule not given here;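 also: compound exposure lasted three days at 37 degrees C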); details: Cryptococcus neoformans chitosan, stronger effect = lower value; at 10 µM unless noted
[11] = modifiers of HSF1 nuclear foci, imaging, Selleck Cancer Library (AID 1347162; in the data active = plate-normalised HSF1 focus index below about 0.46); details: human cells, at 10 µM; SSMD: measured here: HSF1 foci SSMD mean; cell count: measured here: cell number; plate-normalised HSF1 focus index: stronger effect = lower value
[12] = ovarian cancer cell viability with rucaparib, profiling panel, oncology-focused library, rucaparib conditional (AID 1508598); details: patient-derived ovarian cancer cells, CellTiter-Glo viability, 144 h, stronger effect = lower value
[13] = MELAS cybrid survival, CellTiter-Glo 48 h, stronger effect = higher value
[14] = Rieske KO mouse fibroblast survival, CellTiter-Glo 72 h

Clc1ccc2nsnc2c1NC1=NCCN1
inactive: outcome [1] | outcome [2] | outcome [3] | outcome [4] | outcome [5] | z-score [6, 13] -0.43 and 0.0544 and -0.148
0.606 and 0.144 and -1.3: z-score [6, 14]

Cc1cc(C(C)(C)C)c(O)c(C)c1CC1=NCCN1
0.698 and 0.504 and 0.891: z-score [6, 14]
inactive: outcome [1] | outcome [2] | outcome [3] | outcome [4] | outcome [5] | z-score [6, 13] -0.371 and 0.43 and 0.93 | remaining NAD [7] 10 nM | luciferase signal [8] 28 AU | z-score [9] 0.16 and -0.235 and 0.51

Cc1ccccc1N1C(=O)c2cc(S(N)(=O)=O)c(Cl)cc2NC1C (configuration not stated)
0.325 and -0.0446: z-score [6, 14]
inactive: outcome [1] | outcome [2] | outcome [3] | outcome [4] | outcome [5] | z-score [6, 13] -0.2 and 0.948 | remaining NAD [7] 10 nM | luciferase signal [8] 64 AU | z-score [9] -0.04

COc1ccc(C2CNC(=O)C2)cc1OC1CCCC1 (configuration not stated)
inactive: outcome [1] | outcome [2] | outcome [3] | outcome [4] | fold fluorescence [10] 10.1 [at 181.6 µM] | outcome [5] | remaining NAD [7] 10 nM | luciferase signal [8] 72 AU

COc1ccccc1OCC(O)CN1CCN(CC(=O)Nc2c(C)cccc2C)CC1 (configuration not stated)
7450: cell count [11]
2.29: SSMD [11]
inactive: outcome [1] | outcome [2] | outcome [3] | outcome [4] | plate-normalised HSF1 focus index [11] 1.14 | outcome [5] | viability ([12]; at 0.000305 µM, OCI-C5x cells, with rucaparib 10 µM, 100% = cells with rucaparib alone) 108% | viability ([12]; at 0.000305 µM, OCI-C5x cells, without rucaparib) 113% | viability ([12]; at 0.000305 µM, OCI-P5x cells, with rucaparib 20 µM, 100% = cells with rucaparib alone) 102% | viability ([12]; at 0.000305 µM, OCI-P5x cells, without rucaparib) 108% | viability ([12]; at 0.00122 µM, OCI-C5x cells, with rucaparib 10 µM, 100% = cells with rucaparib alone) 114% | viability ([12]; at 0.00122 µM, OCI-C5x cells, without rucaparib) 124% | viability ([12]; at 0.00122 µM, OCI-P5x cells, without rucaparib) 106% | viability ([12]; at 0.00488 µM, OCI-C5x cells, with rucaparib 10 µM, 100% = cells with rucaparib alone) 115% | viability ([12]; at 0.00488 µM, OCI-C5x cells, without rucaparib) 113% | viability ([12]; at 0.00488 µM, OCI-P5x cells, without rucaparib) 109% | viability ([12]; at 0.0195 µM, OCI-C5x cells, with rucaparib 10 µM, 100% = cells with rucaparib alone) 106% | viability ([12]; at 0.0195 µM, OCI-C5x cells, without rucaparib) 107% | viability ([12]; at 0.0195 µM, OCI-P5x cells, without rucaparib) 108% | viability ([12]; at 0.0781 µM, OCI-C5x cells, with rucaparib 10 µM, 100% = cells with rucaparib alone) 108% | viability ([12]; at 0.0781 µM, OCI-C5x cells, without rucaparib) 114% | viability ([12]; at 0.0781 µM, OCI-P5x cells, with rucaparib 20 µM, 100% = cells with rucaparib alone) 101% | viability ([12]; at 0.0781 µM, OCI-P5x cells, without rucaparib) 106% | viability ([12]; at 0.313 µM, OCI-C5x cells, with rucaparib 10 µM, 100% = cells with rucaparib alone) 110% | viability ([12]; at 0.313 µM, OCI-C5x cells, without rucaparib) 118% | viability ([12]; at 0.313 µM, OCI-P5x cells, without rucaparib) 107% | viability ([12]; at 1.25 µM, OCI-C5x cells, with rucaparib 10 µM, 100% = cells with rucaparib alone) 102% | viability ([12]; at 1.25 µM, OCI-C5x cells, without rucaparib) 121% | viability ([12]; at 1.25 µM, OCI-P5x cells, with rucaparib 20 µM, 100% = cells with rucaparib alone) 104% | remaining NAD [7] 10 nM | luciferase signal [8] 56 AU | z-score [9] -0.345 and -0.115 and 0.005
active: viability ([12]; at 0.00122 µM, OCI-P5x cells, with rucaparib 20 µM, 100% = cells with rucaparib alone) 96% | viability ([12]; at 0.00488 µM, OCI-P5x cells, with rucaparib 20 µM, 100% = cells with rucaparib alone) 93.5% | viability ([12]; at 0.0195 µM, OCI-P5x cells, with rucaparib 20 µM, 100% = cells with rucaparib alone) 94.5% | viability ([12]; at 0.313 µM, OCI-P5x cells, with rucaparib 20 µM, 100% = cells with rucaparib alone) 94.5% | viability ([12]; at 1.25 µM, OCI-P5x cells, without rucaparib) 92.6% | viability ([12]; at 5 µM, OCI-C5x cells, with rucaparib 10 µM, 100% = cells with rucaparib alone) 67.5% | viability ([12]; at 5 µM, OCI-C5x cells, without rucaparib) 39.4% | viability ([12]; at 5 µM, OCI-P5x cells, with rucaparib 20 µM, 100% = cells with rucaparib alone) 49.6% | viability ([12]; at 5 µM, OCI-P5x cells, without rucaparib) 23.6%

NC(=O)OCC(COC(N)=O)c1ccccc1
0.386 and -0.256: z-score [6, 14]
inactive: outcome [1] | outcome [2] | outcome [3] | outcome [4] | outcome [5] | z-score [6, 13] 0.426 and -0.303 | luciferase signal [8] 112 AU | z-score [9] 0.13 and 0.59 and 0.445
